In the supplement of paper PMC3334620:
Over roughly 33,000 sequences, “E-score (-0.5 to 0.5)” has its median near -0.054; the highest 2% begin near 0.35. The full list was thinned out, with the highest values kept by preference.

Each sequence was assayed against T1, Stb5 (UniProt P38699) (assay: PBM E-score (8-mer binding enrichment) (E-score (-0.5 to 0.5)); higher = stronger / more preferred TF binding). Conditions: protein concentration: 200 nM; construct: GST-full length.
T1 sequence: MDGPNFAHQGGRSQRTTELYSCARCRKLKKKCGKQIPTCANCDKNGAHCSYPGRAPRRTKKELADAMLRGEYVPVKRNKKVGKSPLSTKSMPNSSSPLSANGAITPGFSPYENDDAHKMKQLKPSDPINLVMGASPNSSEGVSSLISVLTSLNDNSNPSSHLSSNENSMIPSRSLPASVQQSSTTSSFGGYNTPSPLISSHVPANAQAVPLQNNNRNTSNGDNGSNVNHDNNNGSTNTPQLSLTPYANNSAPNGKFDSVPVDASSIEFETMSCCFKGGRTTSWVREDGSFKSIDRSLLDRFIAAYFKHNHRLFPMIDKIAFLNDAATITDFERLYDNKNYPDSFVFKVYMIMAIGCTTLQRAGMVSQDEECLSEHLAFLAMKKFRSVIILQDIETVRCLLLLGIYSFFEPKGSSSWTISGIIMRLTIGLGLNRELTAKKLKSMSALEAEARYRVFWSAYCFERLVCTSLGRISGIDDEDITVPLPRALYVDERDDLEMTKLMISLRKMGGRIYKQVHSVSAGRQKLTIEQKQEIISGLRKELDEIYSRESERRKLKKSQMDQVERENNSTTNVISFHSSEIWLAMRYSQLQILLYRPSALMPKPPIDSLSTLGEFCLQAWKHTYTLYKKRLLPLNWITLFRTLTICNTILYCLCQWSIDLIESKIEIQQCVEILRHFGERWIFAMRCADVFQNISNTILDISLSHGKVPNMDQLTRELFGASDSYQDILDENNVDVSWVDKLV
Experimental: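 Universal 'all 10-mer' protein binding microarrays (Agilent AMADID 015681) probed with GST-tagged S. cerevisiae TFs (full-length or DBD) made by in vitro transcription/translation (PURExpress), about 100-200 nM. Bound TF was detected with fluorescent anti-GST. Each ungapped 8-mer (which stands for itself and its reverse complement) is scored by the PBM enrichment score (E-score), a modified Wilcoxon-Mann-Whitney statistic from -0.5 to +0.5, computed with the Universal PBM Analysis Suite. Scale: above 0.35 generally sequence-specific binding.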

| Sequence | PBM E-score |
| --- | --- |
| CAATTAAA | -0.00358 |
| TGGAGACA | -0.254 |
| AACTCCGA | 0.463 |
| AAAGTCCG | 0.466 |
| GACCGGGC | 0.211 |
| ATGAAAAC | 0.116 |
| AATACTGC | -0.0596 |
| ACTCCGCG | 0.357 |
| ACGGGGTG | 0.286 |
| CGCGCCGC | 0.325 |
| AGTACCCA | -0.101 |
| ACCGGGCT | 0.38 |
| AGTTTCTG | -0.117 |
| CACTGTCA | -0.352 |
| AATCGCGT | -0.00793 |
| GCCGCCGC | 0.391 |
| AATACCAT | -0.0252 |
| ACCTTTAG | 0.0714 |
| ATACCGTA | 0.259 |
| AACCCGCA | 0.229 |
| CGAAGTTC | -0.147 |
| CGGTGCAC | 0.0634 |
| GCTATTGA | 0.168 |
| ACGCCGGC | 0.389 |
| AAGCCCGG | 0.411 |

| Sequence | PBM E-score |
| --- | --- |
| ACCCCCCG | 0.204 |
| ACCGCCGC | 0.383 |
| AGAGAAGC | -0.27 |
| AACCGGGC | 0.239 |
| AGTCTCAT | -0.154 |
| GCTCTGAA | -0.166 |
| CCGGGTCA | 0.176 |
| AGCGGTCA | 0.29 |
| CTACCGAA | 0.0544 |
| GCACTCTA | -0.0909 |
| GACACCCC | 0.014 |
| ATCGGTGC | 0.324 |
| CGGGTTTC | 0.273 |
| CACCGAGA | 0.151 |
| AGGTCCGA | 0.412 |
| GTTGAGGA | -0.203 |
| GAGCGGTA | 0.316 |
| TCCCCGAA | 0.266 |
| GAAGCCGC | 0.202 |
| ATTCCCGC | 0.4 |
| CACCGCTA | 0.388 |
| ATAAGTCC | 0.443 |
| AATATTAA | 0.0579 |
| TCACCCGA | 0.089 |
| AGGGAGAC | -0.0822 |

| Sequence | PBM E-score |
| --- | --- |
| AGCACCGA | 0.476 |
| AACACCAG | 0.011 |
| AACCCCCT | -0.247 |
| AGTCCGCC | 0.42 |
| TGTAACAA | -0.111 |
| CTGACCGA | -0.0342 |
| AACTCCCT | -0.0261 |
| ACGGCACA | 0.0761 |
| AAATCCGA | 0.332 |
| CGGCGGTC | 0.355 |
| CGGTGAAC | 0.177 |
| TCGCCCCA | -0.317 |
| ATTACCGC | 0.419 |
| CGGCTTAA | 0.351 |
| CCAAGTAG | -0.293 |
| GTCTCCGA | 0.23 |
| GGCAGCTA | -0.0896 |
| CCAGCGCG | -0.0713 |
| CAAGGCCG | 0.236 |
| CTCGGAGA | 0.136 |
| AAGGCGCT | 0.109 |
| CACACCAC | -0.199 |
| ACACCGGT | 0.421 |
| CCTATGCA | -0.158 |
| AAGCGGAG | 0.252 |

| Sequence | PBM E-score |
| --- | --- |
| GAATTCTA | -0.248 |
| ATCGGAGA | 0.33 |
| ATGACCGA | 0.31 |
| AGTGTTTA | -0.0504 |
| AGGAGGTA | -0.0118 |
| CGTGAGGC | -0.133 |
| CCCGAGAC | 0.146 |
| TAGGACAA | -0.287 |
| AACCCGCC | 0.276 |
| AGCGGACT | 0.39 |
| AACTCCAT | 0.144 |
| GCACTCAA | -0.0587 |
| CCTGTGAC | -0.0962 |
| ACCCCTAC | -0.171 |
| ATCCGACA | 0.283 |
| ACGGTGTA | 0.348 |
| AAACCCCA | 0.0234 |
| CCAATGCG | -0.208 |
| CGCATTTC | -0.0467 |
| GAGAAAGC | 0.0247 |
| GAATAAGA | 0.0303 |
| CCCCGCCA | 0.406 |
| AGTCGGAC | 0.398 |
| CGCCGGCC | 0.391 |
| AGGCTATA | 0.0655 |

| Sequence | PBM E-score |
| --- | --- |
| ACAAAGCA | -0.0624 |
| AACGGTGT | 0.425 |
| ACGGGGTA | 0.248 |
| CGGGCTCC | 0.0609 |
| CAACACCA | -0.1 |
| ACTCCCCA | -0.225 |
| ATAGACAA | -0.202 |
| ATCTCTCC | 0.216 |
| AAACCTCT | 0.015 |
| CCTCTCCG | -0.171 |
| AGTTCGGA | 0.208 |
| CAGCTGTC | -0.31 |
| ATCGGTCA | 0.208 |
| ATCACCGG | 0.37 |
| GACCGATC | 0.323 |
| CCCGGGTA | 0.101 |
| CCAGAAAA | -0.296 |
| AGGCTCTA | -0.0942 |
| AGGTCGCA | 0.0143 |
| AGACCGTC | 0.252 |
| CCAGAACG | -0.0165 |
| AGTCCGAC | 0.436 |
| ATAGCCAC | -0.171 |
| AGTTGCTG | -0.167 |
| CGGCCTCA | 0.363 |

| Sequence | PBM E-score |
| --- | --- |
| AGTCCGGA | 0.39 |
| CGGACTCA | 0.411 |
| ACGGTCAT | 0.368 |
| CCTTTGCG | 0.03 |
| CAGGCGAA | -0.257 |
| CGTACCGC | 0.302 |
| AGCCCGAT | 0.328 |
| GGGGGCTA | 0.0408 |
| CGCCGAGC | 0.261 |
| AATACTGA | -0.19 |
| AACGGACA | 0.298 |
| AGCTCCGA | 0.405 |
| ATAACACC | 0.461 |
| GCCCCCGC | 0.256 |
| ACGGATAA | 0.215 |
| TGGCTTAA | -0.044 |
| ATGACCGG | 0.308 |
| CTTGGCAC | -0.106 |
| AGGGTCTA | -0.0622 |
| AGCACCTA | -0.104 |
| AAGATCGC | -0.0115 |
| ACGGGCCT | 0.376 |
| CACTTGCG | -0.0879 |
| GGATTGAC | -0.0821 |
| ACGTGCGA | -0.0649 |

| Sequence | PBM E-score |
| --- | --- |
| GTTATCGA | -0.0558 |
| GTCGCCGA | 0.19 |
| GCCGCGCC | 0.221 |
| GTGGCACA | -0.325 |
| ACTACAGT | -0.24 |
| AGGCGACG | -0.112 |
| CCTCCTAG | -0.267 |
| AGTTCCGC | 0.361 |
| CCGGTGCC | 0.328 |
| AACCTTGC | -0.0575 |
| ATCGGCGC | 0.291 |
| GACCGCCA | 0.317 |
| AACTAGCA | -0.134 |
| AGGCCCGA | 0.314 |
| CGTCCGTC | 0.21 |
| CTGCCCGC | 0.06 |
| CCTCTAAA | -0.196 |
| TCCCCCGA | 0.263 |
| ACCCTGAC | -0.0664 |
| CCCCTCAC | -0.231 |
| TGGACCAA | -0.112 |
| TCACGCGA | -0.0286 |
| ATCGCAAC | -0.0557 |
| ACCCCCCA | -0.204 |
| AGATCCAC | -0.00803 |
